The structures appear in SMILES notation. Values without a mark were called inactive. The source made the active and inactive calls. Rule as the data show it: active = log2 fold change growth below about -1.8; inactive = the rest.

A short description of the assay: C. elegans growth inhibition, whole organism, log2 fold change (AID 1259336).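 Also: growth scored by imaging after five days at 20 °C.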 The note with it: anthelmintic screen, stronger effect = lower value.
`CO/N=C(/C(=O)OC)c1ccccc1CO/N=C(/C)c1cccc(C(F)(F)F)c1`: the log2 fold change growth was -0.187.
As for `CCc1nn(C)c(C(=O)NCc2ccc(Oc3ccc(C)cc3)cc2)c1Cl`, the log2 fold change growth was -10.9 (active).
As for `O=C1O[C@@H](CO)CN1c1cc(F)c(C2=CCN(Cc3ccccc3)CC2)c(F)c1`, the figure is 0.141.
`CC(C)(C)C(O)C(Oc1ccc(-c2ccccc2)cc1)n1cncn1` (centres undefined): the log2 fold change growth is -0.263.
Consider `O=C1O[C@@H](COc2ccon2)CN1c1cc(F)c(C2=CCN(Cc3ccccc3)CC2)c(F)c1`, for which the log2 fold change growth was 0.114.
On to `Cc1nn(Cc2ccccc2)c(Cl)c1C(=O)NC1CCCCCC1`, for which the log2 fold change growth is 0.0333.
Consider `Cc1cc(C2=NO[C@](c3cc(Cl)c(F)c(Cl)c3)(C(F)(F)F)C2)ccc1C(=O)NCc1ccc2c(c1)C(C)(C)OB2O`, for which the log2 fold change growth was -0.268.
Regarding `Cc1cccc(C(=O)Nc2ccnc(N(C)C3CCN(CC(C)C)CC3)c2)c1`, the log2 fold change growth is 0.418.
For `Cc1nn(C)c(C)c1NS(=O)(=O)c1c(Cl)cc(-c2ccnc(N3CCNCC3)c2)cc1Cl`, the log2 fold change growth is -0.0922.
Regarding `CO[C@@H]1CN(c2ccc(C#CC3(O)CN4CCC3CC4)c(Cc3ccccc3)n2)C[C@H]1O` (some centres undefined), the log2 fold change growth was -0.086.
As for `CC1COC(Cn2cncn2)(c2ccc(Oc3ccc(Cl)cc3)cc2Cl)O1` (centres undefined), the figure is -0.72; as for `CC1(C)OB(O)c2ccc(C3=NO[C@](c4cc(Cl)c(F)c(Cl)c4)(C(F)(F)F)C3)cc21`, -2.88.
For `Nc1c2c(nc3sc4c(c13)CCCC4)CCCC2`, the log2 fold change growth is -0.177.
Consider `CO/C=C(\C(=O)OC)c1ccccc1Oc1cc(Oc2ccccc2C#N)ncn1`, for which the log2 fold change growth is -0.352.

These data come from PubChem BioAssay AID1259336 (Sattelle Laboratory, UCL Respiratory, Division of Medicine, …, 2017).
